# Reference: PubChem BioAssay AID1851 (National Center for Advancing Translational Sciences (NCATS), 2009)
# Among all 16,000 compounds or so, about 5,100 (32%) were called active. Not shown: some 25% with an inconclusive outcome. Some of the results follow. Unmarked numbers belong to inactive results. Calls follow the shape of the dose curve; as a rule, active = well fitted curve in the direction sought with a large enough effect; inconclusive = small, poorly fitted or top-dose-only effect, or effect the other way; inactive = no such curve, though single readings can be large or run the other way.
# Target: Cytochrome P450 3A4 (Homo sapiens) (UniProt P08684)
# Sequence (P08684 whole entry, looked up): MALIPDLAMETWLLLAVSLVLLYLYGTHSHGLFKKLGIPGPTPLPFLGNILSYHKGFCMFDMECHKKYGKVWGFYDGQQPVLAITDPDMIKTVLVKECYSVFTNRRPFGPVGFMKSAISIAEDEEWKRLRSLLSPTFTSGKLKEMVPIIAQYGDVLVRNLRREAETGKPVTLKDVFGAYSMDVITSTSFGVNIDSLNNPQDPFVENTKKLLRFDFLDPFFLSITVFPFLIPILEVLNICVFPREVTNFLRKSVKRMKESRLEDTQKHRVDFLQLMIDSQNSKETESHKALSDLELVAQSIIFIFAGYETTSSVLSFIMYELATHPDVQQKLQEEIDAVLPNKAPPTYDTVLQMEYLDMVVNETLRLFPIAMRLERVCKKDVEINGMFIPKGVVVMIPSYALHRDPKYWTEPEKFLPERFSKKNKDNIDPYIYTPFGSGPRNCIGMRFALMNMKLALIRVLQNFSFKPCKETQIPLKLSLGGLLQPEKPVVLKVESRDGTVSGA
# Test: Cytochrome panel assay with activity outcomes
# Settings: recombinant CYP, pro-luciferin dealkylation, luminescence, p450-cyp3a4; series mostly up to 57.1 µM
# % is scaled to controls: 0 for no effect and ±100 for the full control effect.
SMILES,"activity, negative = inhibition",AC50
CO[C@@H]1COC(=O)C/C=C\[C@H](C)[C@H](OC)COC(=O)[C@H]2CCCN2C(=O)C/C=C\[C@H]1C,-14.8% [at 11.4 µM],
COc1cc2c(cc1OC)/C(=C/C(=O)N1CCOCC1)NC(C)(C)C2,,inactive
O=c1cnc2cnc(N3CCOCC3)nc2n1C1CC1,,inactive
C[C@@H](CN1c2ccccc2Sc2ccccc21)N(C)C,,inactive
CC(=O)NCCNc1nc(-c2ccccc2C)nc2ccccc12,,5.01 µM (active)
CCCOc1ccc(C(=O)NC(=S)Nc2nc3ccc(C)cc3s2)cc1,13.6% [at 2.29 µM],
CNC(=O)[C@H](C)[C@@H]1C[C@@]1(C)[C@@H](NC(=O)OCc1ccccc1)c1ccccc1,,2.51 µM (active)
CN1CCN(c2ccnc(-c3cccc(NS(C)(=O)=O)c3)n2)CC1,,25.1 µM (active)
COc1ccc2[nH]cc(CCNc3ncnc4ccc(-c5ccc6c(c5)OCO6)cc34)c2c1,,2 µM (active)
CC12CC(NC(=O)N1c1cccc(C(=O)NCc3ccccc3)c1)c1ccccc1O2 (centres undefined),,inactive
O=C(Nc1cccc2[nH]ncc12)c1ccc(F)cc1,,15.8 µM (active)
O=C(c1ccncc1)N1CCC[C@@]2(CCN(Cc3ccccc3)C2)C1,,15.8 µM (active)
Cc1nc(SCC(=O)Nc2c(C)nn(C)c2C)c2cnn(-c3ccccc3)c2n1,-11.2% [at 2.29 µM],
CCOc1ccc(C(=O)CCC(=O)O)cc1,,inactive
CC(=O)OC[C@@H]1O[C@H](C/C=N\OC[C@@H](O)[C@H]2O[C@H]3OC(C)(C)O[C@H]3[C@@H]2O)C=C[C@@H]1OC(C)=O,-11.1% [at 11.4 µM],
Cc1ccc(C2C(C=Nc3c(C)n(C)n(-c4ccccc4)c3=O)=C(c3ccccc3)Oc3ccccc32)cc1 (centres undefined),,inactive
CC(C)C(=O)Nc1ccc(C(=O)NNC(=O)CCCOc2ccc(Cl)cc2Cl)cc1,,inactive
Cc1ccc(C(CC(N)=O)c2ccco2)cc1 (centres undefined),,inactive
NS(=O)(=O)c1ccc(N=Nc2c[nH]c(=O)c(O)c2)cc1,-19.5% [at 11.4 µM],
Cc1c(N(C)C)c(=O)n(-c2ccccc2)n1C,,inactive

SMILES,"activity, negative = inhibition",AC50
S=C(NCc1ccco1)N1CCN(Cc2ccco2)CC1,-5.09% [at 2.29 µM],
COc1ccc(S(=O)(=O)N/N=C(/C)c2cccc(NC(=O)c3ccccc3Cl)c2)cc1,,2.24 µM (active)
Cc1cccc2cc(=O)[nH]c(C)c12,,inactive
CN(/C=C/C(=O)C(F)(F)F)Cc1ccccc1,,inactive
CCOc1cc(CNCCO)cc(Br)c1OCc1ccccc1Cl,,2 µM (active)
O=c1c(-c2cccs2)nc2cnc(N3CCNCC3)nc2n1Cc1cccs1,,2.51 µM (active)
Cc1cccc(C)c1NC(=O)COc1cccc(/C=N/NC(=O)C(=O)NCc2ccccc2)c1,,inactive
O=C(CSc1nnc(-c2ccccn2)n1Cc1ccco1)Nc1ccc2c(c1)OCO2,,0.891 µM (active)
Cc1ccc(C)c(CN2C(=O)C3CCCN3c3ccc(C#N)cc32)c1 (centres undefined),,5.01 µM (active)
CCCn1c(=O)c2[nH]c(-c3ccc(OCC(=O)NCCN)cc3)nc2n(CCC)c1=O,,2.51 µM (active)
Cc1cc(NC(=O)c2ccccc2Cl)c(C(C)C)cc1O,,25.1 µM (active)
COc1ccc(-c2noc(C3CCCN(C(=O)c4ccccc4OC)C3)n2)cc1OC (centres undefined),,5.01 µM (active)
Cc1cc(C)c2c(SCc3ccc(Cl)cc3Cl)nc(N)nc2n1,19.4% [at 11.4 µM],
CN(C)c1ncc2nc(-c3cccs3)c(=O)n(CCc3ccccc3)c2n1,,inactive
Cc1cccc(C(=O)Nc2nnc(-c3ccc(C(C)(C)C)cc3)s2)c1,,inactive
CCOC(=O)c1ccccc1Oc1c(F)c(F)nc(NCCO)c1F,,inactive
CCNC(=S)NNC(=O)c1cc(C)on1,,inactive
COc1ccc(OC)c(NC(=O)[C@H]2CC=CC[C@H]2C(=O)O)c1,,inactive
COc1cccc(OC)c1OCCCN1CCOCC1,,inactive
Cc1nn(-c2ccccc2)c(Cl)c1C(=O)Nc1c(C)n(C)n(-c2ccccc2)c1=O,,inactive

SMILES,"activity, negative = inhibition",AC50
CCn1c(SCC(=O)OC)nnc1C1CCCCC1,,inactive
Cc1ccc(Nc2nc(-c3sc(NC(=O)c4ccc([N+](=O)[O-])cc4)nc3C)cs2)cc1,,10 µM (active)
COc1c(O)cc2c(c1O)[C@@H]1O[C@@H](CO)[C@@H](O)[C@@H](O)[C@@H]1OC2=O,-6.12% [at 25.6 µM],
Clc1ccc(-c2ccnc(Oc3cc(Cl)ccc3Cl)n2)cc1,,inactive
c1ccc(-c2ccc(N3CCCC4(CCNCC4)C3)cc2)cc1,,12.6 µM (active)
COc1ccccc1NC(=S)NNC(=O)c1c(Cl)c(C)nn1C,,15.8 µM (active)
CN(C)Cc1ccccc1-c1nccc(NC2CC2)n1,,15.8 µM (active)
c1ccc(-c2n[nH]c(-c3ccccc3)c2-c2nc3ccccc3[nH]2)cc1,,2.24 µM (active)
CN1CCN(c2ncnc3ccc(-c4ccccc4C#N)cc23)CC1,,15.8 µM (active)
N#Cc1cc(-c2ccc(Cl)cc2)cnc1Sc1ccccc1,,inactive
CC(C)=CCC/C(C)=C/CO/N=C1/C[C@@H](O)[C@@H](O)[C@@H]2[C@@H]3C(=O)N(C(C)(C)C)C(=O)[C@H]3CC[C@@H]12,-26.7% [at 11.4 µM],
O=C1NCCN1Cc1ccccc1F,,15.8 µM (active)
Cc1cc(C)c2c(=O)[nH]c(SCC(=O)N(C)C)nc2n1,,inactive
CCNC(=S)NNC(=O)c1cc(C2CC2)nc2ccccc12,-10.5% [at 2.29 µM],
O=C(O)Cc1cccnc1,-12.2% [at 11.4 µM],
CCNc1ncc2nc(C)c(=O)n(Cc3cccs3)c2n1,,15.8 µM (active)
Cc1ccc(S(=O)(=O)N[C@H](C(=O)O)C(C)C)cc1,-11.9% [at 11.4 µM],
Cc1cccc(NC(=O)CSc2nnnn2C)n1,,inactive
COc1ccc(-c2nc3cnc(N4CCNCC4)nc3n(C3CC3)c2=O)cc1,,10 µM (active)
